NR3A LBD binder: modulators (binders) of human NR3A ligand-binding domain; NR3A LBD differential scanning fluorimetry, Tm shift; 0% = protein alone, 100% = glycine-bound protein; Tm shift relative to glycine control, % at 25 µM; 340,000 compounds, 2.5% hits; AID 1259313;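 active means melting temperature shift of at least 10% of the positive control shift, at one fixed dose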
Rpn11 inh: inhibitors of human proteasome Rpn11; O00487; human 26S proteasome, Ub4-pepOG fluorescence polarization; 20S core pre-blocked with epoxomicin; inhibition, % at 20 µM; 360,000 compounds, 0.59% hits;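 active means inhibition at 20 µM, scaled to each plate's controls, above about 33%, limit read from the data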
dFosB act-1: enhances mouse delta FosB homodimer DNA binding. P13346. purified delta FosB, TAMRA-CDK5 oligo fluorescence polarization; percent of positive-control signal above neutral wells. 340,000 compounds, 0.99% hits. activation, % at 25 µM;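 active means mean activation above about 17%, with every replicate also reaching it, limit read from the data, passing the limit was not always enough; inconclusive means only one of the two conditions met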
Target sequence (P13346 whole entry, looked up): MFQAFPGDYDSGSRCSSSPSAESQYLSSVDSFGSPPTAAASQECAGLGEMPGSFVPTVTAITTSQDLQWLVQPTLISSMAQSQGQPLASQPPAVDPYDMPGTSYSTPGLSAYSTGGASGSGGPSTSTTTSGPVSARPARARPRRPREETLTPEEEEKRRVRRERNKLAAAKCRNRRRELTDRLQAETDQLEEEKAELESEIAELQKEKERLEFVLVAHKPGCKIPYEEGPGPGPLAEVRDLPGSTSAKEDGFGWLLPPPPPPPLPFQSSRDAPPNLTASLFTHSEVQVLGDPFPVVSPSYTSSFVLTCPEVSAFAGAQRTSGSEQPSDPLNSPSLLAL
ZTA counter: counter-screen for EBNA-1 inhibitors: inhibitors of Epstein-Barr virus ZTA. ZTA-DNA binding, fluorescence polarization. inhibition, % at 11 µM. 320,000 compounds, 0.15% hits; in the data active means inhibition above about 33%
Target sequence (P03206 whole entry, looked up): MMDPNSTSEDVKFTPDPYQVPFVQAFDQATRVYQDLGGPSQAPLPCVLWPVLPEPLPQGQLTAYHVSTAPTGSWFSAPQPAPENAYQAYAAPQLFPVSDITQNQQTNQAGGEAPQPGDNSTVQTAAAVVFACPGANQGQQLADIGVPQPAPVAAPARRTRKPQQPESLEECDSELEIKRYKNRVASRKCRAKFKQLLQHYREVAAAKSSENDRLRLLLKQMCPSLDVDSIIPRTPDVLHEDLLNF
EBNA-1 inh: blocks EBNA-1 binding to DNA; EBNA-1 DNA binding, fluorescence polarization; inhibition, % at 14.8 µM; 300,000 compounds, 0.34% hits; in the data active means inhibition above about 28%
TPT1 inh: blocks Candida albicans tRNA 2'-phosphotransferase; recombinant caTPT1, FP RNA substrate dephosphorylation; inhibition, % at 5 µM; 300,000 compounds, 0.81% hits; AID 1962;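 active means inhibition above the mean of all tested compounds plus 3 SD, set per screening campaign, cut at about 24% in these data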;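 further: plate controls were DMSO alone for no effect and ferristatin control at 100 nM for full effect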
dFosB act-2: enhances mouse delta FosB homodimer binding to DNA. 2,400 tested, under 10 active. purified delta FosB, TAMRA-CDK5 oligo fluorescence polarization; normalised: neutral wells 0, positive control 100. activation, % at 24.9 µM. shares compounds with dFosB act-1. AID 588690;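 active means highest replicate activation at or above 34% and every replicate reaching that threshold; inconclusive means meets only one of the two criteria; inactive means meets neither criterion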;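 further: higher polarization means more probe DNA bound by delta FosB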
The depositor's hits bear a star; ? = inconclusive; nt = no result shown. Compounds with a hit are over-represented: about 4.5% of the library has one in this group of screens.

SMILES	NR3A LBD binder	Rpn11 inh	dFosB act-1	ZTA counter	EBNA-1 inh	TPT1 inh	dFosB act-2
CNc1c(NS(=O)(=O)c2ccc(OC)c(Cl)c2)c(=O)oc2ccccc12	16.3*	-3.1	64.5*	0.7	19.0	-4.0	1.8
Cc1ccc(S(=O)(=O)N2CCOCC2)cc1NC(=O)CSc1nc(N)cc(N)n1	0.4	6.7	1.2	nt	nt	nt	nt
COc1ccc(-c2cc(C(F)F)n3ncc(C(=O)Nc4cccc(S(=O)(=O)N5CCOCC5)c4)c3n2)cc1	-2.4	0.5	33.3*	-16.4	-1.4	-6.6	1.7
Cc1cc(C)c2nc(-c3ccccn3)cc(C(=O)NCc3ccc(S(N)(=O)=O)cc3)c2c1	-2.7	5.1	64.9*	-6.8	5.4	-1.1	-1.1
Cc1cc(C)c2sc(N(CCN(C)C)C(=O)c3ccc4ccccc4c3)nc2c1	0.7	-20.3	38.9*	-3.9	-2.9	-1.9	5.8
O=C(Nc1ccc(OC(F)F)cc1)c1ncc(Cl)c(Cl)c1Cl	2.6	1.9	-3.6	-3.8	7.8	-2.6	nt
O=C(NCc1ccccc1Cl)C1CCC(CNc2nc(=S)[nH]c3ccccc23)CC1 (stereo unspecified)	-0.8	3.9	70.5*	4.1	-22.4	2.6	1.1
Nc1cc(Cl)nnc1Cl	0.8	-8.7	-3.5	nt	nt	nt	nt
Nc1nonc1-c1nc2ccccc2n1CC(=O)N/N=C\c1ccc(-c2ccc(Cl)cc2)o1	1.7	4.3	34.7*	23.6	15.0	4.4	-6.9
COc1ccc([N+](=O)[O-])cc1NC(=O)COC(=O)c1ccc(O)cc1	-0.9	-0.1	52.7*	0.0	-6.6	-0.9	6.0
CCOc1ccc(C(=O)NCCC(=O)N2CCC3(CC2)NCCc2[nH]cnc23)cc1OCC	2.0	-2.3	1.4	-0.6	-4.2	-1.6	nt
CN(C)CCCN(C(=O)c1ccc(Cl)s1)c1nc2cc3c(cc2s1)OCO3	2.6	-4.2	18.0*	-2.5	-14.9	0.9	3.5
Cc1ccc(N2CSC3=C(C#N)C(c4cccs4)CC(=O)N3C2)cc1 (stereo unspecified)	-26.6	11.6	-3.6	3.8	8.5	6.4	nt
COCCCN(C(=S)Nc1c(C)cc(C)cc1C)C(C)c1ccccn1 (stereo unspecified)	-5.4	-2.7	-9.2	0.7	-5.1	-0.1	nt
CCOC(=O)N1CCN(C(=O)c2cccc(S(=O)(=O)Nc3ccccc3Cl)c2)CC1	1.1	-6.1	-6.0	-16.0	nt	nt	nt
Cc1ccc(Cn2c(=N)n(CC(=O)c3ccccc3)c3ccccc32)cc1	1.9	0.3	30.3*	-6.7	-4.3	1.9	8.1
CN(C)CCCNC(=S)N(Cc1cccs1)Cc1cc2cc3c(cc2[nH]c1=O)OCCO3	-2.8	23.8	32.2*	-5.3	6.4	11.4	5.2
Cc1cc(OCC(=O)Nc2sc3c(c2C#N)CC(C)(C)NC3(C)C)c(C(C)C)cc1Cl	-1.5	-3.2	62.0*	-13.5	-6.8	-0.9	-1.1
CC(=O)OCC(O)C1(O)CCC2C3CCC4=CC(=O)CCC4(C)C3C(O)CC21C (stereo unspecified)	nt	3.2	nt	nt	nt	nt	nt
Cc1cccc(NC(=O)CCC(=O)Nc2nnc(C3CCCCC3)s2)c1	2.8	-1.9	30.1*	-1.4	-2.7	-0.1	4.1
Cc1cc(=O)oc2cc(OCC(O)Cn3ccnc3)ccc12 (stereo unspecified)	-4.1	0.8	1.1	-3.2	9.9	-1.3	nt
Nc1nnc(CC(=O)N/N=C/c2cccc(OCCOc3ccccc3)c2)s1	-2.8	-6.0	15.3	10.0	-6.2	4.4	nt
CCc1ccc(NC(=O)C(C)OC(=O)c2cc(=O)[nH]c3ccc(S(=O)(=O)Nc4ccc(F)cc4)cc23)cc1 (stereo unspecified)	13.2*	5.2	100.0*	5.7	10.1	-2.0	-1.6
O=C(Nc1cccc([N+](=O)[O-])c1)c1cccc(C(=O)Nc2cccc([N+](=O)[O-])c2)c1	-1.1	-8.1	33.7*	1.0	3.6	-0.2	-1.4
Cc1ccc(Cn2nnc3c(=O)[nH]c(C4CCN(C(=O)Cc5cccs5)CC4)nc32)cc1	-5.5	0.4	-4.8	0.7	8.0	1.8	nt
SMILES	NR3A LBD binder	Rpn11 inh	dFosB act-1	ZTA counter	EBNA-1 inh	TPT1 inh	dFosB act-2
COc1cc(NC(=O)CCCNC(=O)Cn2cnc3sc(C)c(C)c3c2=O)cc(OC)c1OC	1.4	6.9	-7.0	-3.8	4.4	4.1	nt
O=C(NC(=S)Nc1nc(-c2ccccc2)cs1)c1cccnc1	-23.9	-6.7	1.3	-2.4	14.6	23.4	nt
COc1ccc(/C=C/C(=O)OCC(=O)Nc2c(C)cccc2C)cc1	7.6	-2.4	25.5*	1.2	-1.2	-2.1	-14.5
CCCN(C(=O)c1cccs1)c1c(N)n(Cc2ccccc2)c(=O)[nH]c1=O	2.7	-0.7	-3.7	-5.2	nt	nt	nt
CCOc1ccc(NC(=O)Cn2c(=O)n(CCCC(=O)NC3CCN(Cc4ccccc4)CC3)c(=O)c3ccccc32)cc1	2.2	0.5	-8.7	6.9	8.0	-1.1	nt
O=C(C1CCC(CNc2nc(=S)[nH]c3ccccc23)CC1)N1CCN(c2ccc(F)cc2)CC1 (stereo unspecified)	-10.9	-0.2	37.2*	nt	nt	nt	1.1
CCOc1ccc(C(=O)/C=C/Nc2ccc(S(=O)(=O)N=C(N)N)cc2)cc1	0.0	1.0	34.2*	1.8	2.2	1.0	5.8
CN(C)C1(CNC(=O)c2cccc(S(=O)(=O)NCc3ccccc3)c2)CCCCC1	0.3	-8.7	-0.4	-2.8	nt	nt	nt
Clc1ccc(C2[C@H]3CN(Cc4ccc(-c5ccccc5)cc4)[C@H](c4ccccc4)C34CC2(c2ccccc2)C4)cn1 (stereo partly specified)	-0.5	nt	nt	5.0	7.1	-1.5	nt
Cc1c(C(=O)NNC(=O)Nc2ccc([N+](=O)[O-])cc2)oc2ccccc12	7.9	-9.1	66.6*	2.1	-3.8	0.6	1.4
Cc1cc([N+](=O)[O-])c(C)cc1-c1ccc(/C=N/NC(=O)Cn2nnnc2N)o1	6.1	14.9	33.1*	3.1	1.3	6.2	6.3
COCCN(CCOC)S(=O)(=O)c1ccc(NC(=O)c2cnccn2)cc1	-1.4	1.0	-4.4	-10.4	-5.5	-2.7	nt
CC(=O)N1CCc2ccc(S(=O)(=O)N3CCN(C)CC3)cc21	-2.2	0.7	1.4	5.9	-6.9	-2.5	nt
Clc1ccc(CNc2ncnc3[nH]ncc23)c(Cl)c1	0.6	-1.8	-7.9	nt	nt	nt	nt
Nc1c(C(=O)NCc2ccc3c(c2)OCO3)nnn1CC(=O)Nc1ccc(Br)cc1	0.2	9.1	50.9*	-0.5	-6.7	0.2	4.9
C[C@H](NC(=O)C1CCN(S(=O)(=O)c2ccccc2)CC1)C(=O)NCc1ccco1	0.6	-0.8	0.2	9.5	-8.6	0.3	nt

High-throughput results deposited in PubChem BioAssay by several laboratories.
